Bioassay records: PubChem BioAssay, National Center for Advancing Translational Sciences (NCATS)
SARS PLpro yeast: SARS-CoV PLP inhibition in yeast | Potency, µM (doses to about 32.9 µM), most hits filed as activators | actives 0.19% (n = 330,000) | S. cerevisiae expressing SARS-CoV PLpro, growth rescue | AID 485353; further: nearly all actives have a fitted effect of over 55% in size
NS1 inh: blocks influenza NS1 protein function. Potency, µM (highest dose often 46.1 µM). actives 0.4% (n = 270,000). AID 2326; further: actives are rising curves; nearly all actives have a fitted effect of over 50% in size
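In this qHTS, NS1 from influenza A is expressed in budding yeast, where it slows growth. Cells are switched from glucose to 2% galactose medium (pH 6.0, -URA), treated with compound, and growth recovery is read at OD600.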
Shiga toxin inh: blocks Shiga toxin action in Vero cells. actives 9.2% (n = 290,000). Vero cells, Shiga toxin protein synthesis inhibition reporter. inhibition, % at 38.7 µM. AID 2315; in the data active means inhibition mostly above about 28%, no sharp cut-off; inactive means mostly below about 43%
Cycloheximide cs: affects cycloheximide protein synthesis inhibition readout, counter-screen; max response, %; AID 2314; cell reporter, cycloheximide protein synthesis inhibition counterscreen; actives 12% (n = 300,000); in the data active means max response mostly above about 13%, no sharp cut-off; inactive means mostly below about 14%; further: read at 38.3 µM for the half of the compounds with a filed dose
Hits are given with their value; 0 = inactive; ? = inconclusive; - = no result shown; + = active, no number; ! = a repeat was not active. A selection: hits, their analogues and other compounds. The true share with any hit is near 12%. Unless noted, the call rests on the fitted dose curve.

SMILES | SARS PLpro yeast | NS1 inh | Shiga toxin inh | Cycloheximide cs
O=C1c2ccccc2C(=O)C1c1ccc(Cl)cc1 | 0 | 0 | 0 | 27
Cc1ccc(Oc2ncc(CN3CCOCC3)s2)cc1 | 0 | 0 | 61 | 24
COc1cc(C(=S)N2CCCC2)ccc1OCc1ccccc1 | 0 | 0 | 66 | 30
O=C(Cc1cccc(NC(=O)C2CCCN(C(=O)C3CCCCC3)C2)c1)Nc1cccc(C(=O)N2CCCC2)c1 (stereo not drawn) | 0 | - | - | -
O=C(N/N=C/c1ccccc1Cl)c1n[nH]c2c1CCCC2 | 0 | ? | 54.5 | 92.1
O=C(CNC(=O)c1ccccc1Cl)N/N=C/c1ccc2c(c1)OCO2 | 0 | 0 | 0 | 0
CCN(CC(=O)NC1CCS(=O)(=O)C1)c1ccc(S(=O)(=O)N(CC)CC)cc1[N+](=O)[O-] (stereo not drawn) | 0 | - | - | -
CCCCOC(=O)c1ccc(NC(=O)C(CCS(C)(=O)=O)NC(C)=O)cc1 (stereo not drawn) | 0 | 0 | 0 | 0
c1ccc(COC(CN2CCCCCC2)CN2CCCCCC2)cc1 | 0 | 0 | 0 | 0
CC1CCC(NC(=O)c2cc3c(=O)n(C)c4ccccc4c3n2C)CC1 (stereo not drawn) | 0 | 0 | 0 | 18
COc1ccc(OC)c(/C=N/NC(=O)C(=O)N2CCCC2)c1 | 0 | 0 | 0 | 0
Oc1cccc(/C=N/NP(=S)(c2ccccc2)c2ccccc2)c1 | 0 | 0 | 0 | 14
Cc1ccc(SCCN2CCN(C)CCC2=O)cc1 | 0 | 0 | 77 | 28!
COc1ccc(NC(=S)N2CCc3ccccc3C2)cc1 | 0 | 0 | 0 | 0
CCCSC1=NN2CCCC(=O)N=C2S1 | 0 | - | 93.1 | 26.9
CCOC(=O)c1c(C)oc2c1cc(O)c1ccccc12 | 0 | 0 | 107.6 | 34.9
O=C(CCS(=O)(=O)c1cccc2nonc12)NCc1ccc(Cl)cc1 | 0 | - | 0 | 0
COc1ccc(OCc2cccc(C(=O)Nc3ccc(CN4CCCCC4)cc3)c2)cc1 | 0 | 0 | + | 127
CC(=O)c1sc(Nc2ccccn2)nc1C | 0 | 0 | 0 | 0
COc1cccc(C(=O)NNc2c3ccccc3nc3ccccc23)c1 | 0 | 0 | 0 | 0
CN(C)CCCNS(=O)(=O)c1ccc(Cl)s1 | 0 | 0 | 0 | 0
O=C(NCc1ccccc1Cl)c1ccc2ccccc2n1 | 0 | 0 | 86.3 | 52.1
CCc1ccn2cc(-c3cc(-c4ccccc4)no3)nc2c1 | 0 | 0 | 0 | 36.8
CCCOc1ccc(C(NC(=O)CC(C)C)NC(=O)CC(C)C)cc1OC | 0 | 0 | 0 | 0
COc1ccc(NC(=O)CN(Cc2ccco2)Cc2ccco2)cc1S(=O)(=O)N1CCCCC1 | 0 | - | - | -
SMILES | SARS PLpro yeast | NS1 inh | Shiga toxin inh | Cycloheximide cs
CC1S/C(=N/N=C/c2cccs2)NC1=O (stereo not drawn) | 0 | 0 | 20.1 | 16.1
CCn1c(CN2CCN(c3cccc(C)c3C)CC2)n[nH]c1=S | 0 | 0 | 0 | 0
O=C(Cn1cc(S(=O)(=O)N2CCN(c3ccccc3F)CC2)c2ccccc2c1=O)NCCCN1CCCCCC1 | 0 | - | 0 | 0
CN(C(=O)COC(=O)/C=C/c1ccc(C(F)(F)F)cc1)C1CCS(=O)(=O)C1 (stereo not drawn) | 0 | 0 | 0 | 0
Cc1ccc(OCCNC(=O)c2ccc3c(c2)OCO3)cc1 | 0 | 0 | 66 | 42
COc1ccc([C@H]2CC(=O)C=C(c3cccc(NC(C)=O)c3)C2)cc1 | 0 | - | - | -
CCCN(CC1CC1)C(=S)NC(=O)c1ccc(S(=O)(=O)N2CCOCC2)cc1 | 0 | - | 0 | 0
Cc1cc(N)c(-n2cc3c(=O)n(C)c(=O)n(C)c3c2)cc1C | 0 | ? | 0 | 40
Cc1ccccc1NC(=S)Nc1ccccn1 | 0 | 0 | 52 | 26
COc1cccc(NC(=O)c2ccncc2)c1 | 0 | 0 | 0 | 0
COc1cc(O)sc1C=Nc1ccc(Cl)cc1 | 0 | - | 42 | 31
CCC(=O)c1ccc(OCc2ccc(C(=O)OC)cc2)c(OC)c1 | 0 | 0 | 0 | 0
CCCOc1ccc(CNC(=O)Cn2ncc3ccccc32)cc1 | 0 | 0 | 59 | 34
S=C(Nc1ccccc1)N1CCC(Cc2ccccc2)CC1 | 0 | 0 | 0 | 0
CN(C)S(=O)(=O)c1cccc(C(=O)OCC(=O)Nc2sccc2C#N)c1 | 0 | 0 | 74.5 | 56.3
CCOC(=O)Cc1csc(NC(=O)/C=C/c2ccc(Cl)cc2)n1 | 0 | 0 | 59.3 | 23.3
O=C(COC(=O)c1ccccc1F)NC1CC1 | 0 | - | - | -
Cn1c(=O)cc(Cl)[nH]c1=O | 0 | - | 0 | 0
C/C(=N\NC(=O)c1cccc(F)c1)c1ccc(NC(=O)Cc2ccccc2)cc1 | 0 | 0 | 48 | 42
O=C(c1cc2ccccc2oc1=O)N(Cc1ccc(F)cc1)C1CCS(=O)(=O)C1 (stereo not drawn) | 0 | 0 | 130 | 64
COc1ccc(C(=O)OCCc2ccc(O)cc2)cc1 | 0 | 0 | 50.3 | 37.9
Brc1ccc(Oc2ncc(CN3CCN(c4ccccc4)CC3)s2)cc1 | 0 | 0 | 0 | 0
O=C(CN1CCCCC1)Nc1ccc(Br)cc1[N+](=O)[O-] | 0 | 0 | 0 | 0
CC(=O)Cn1cnc2sc(-c3ccccc3)cc2c1=O | 0 | 0 | 35.5 | 38.6
O=C1NC(c2ccc(O)cc2)Nc2ccccc21 (stereo not drawn) | 0 | 0 | 0 | 13
SMILES | SARS PLpro yeast | NS1 inh | Shiga toxin inh | Cycloheximide cs
O=C(COC(=O)c1ccncc1)Nc1cc(Cl)c(Cl)cc1Cl | 0 | 0 | 0 | 0
COc1ccc2nc3oc(C(=O)NC4CCN(Cc5ccccc5)CC4)cc3cc2c1 | 0 | 0 | 31.2 | 0
COc1ccc(C2CC(=O)N(C)c3ccccc3S2)cc1OC (stereo not drawn) | 0 | - | 149 | 57
COc1ccc(/C=C2/N=C3CCCCCN3C2=O)cc1 | 0 | - | 74.9 | 30.2
COc1ccc(CC2=CC(=O)c3ccccc3C2=O)cc1 | 0 | 0 | 123 | 56
Cc1cccc(/C=N/NC(=O)NC23CC4CC(CC(C4)C2)C3)n1 | 0 | 0 | 0 | 20
O=C(CS(=O)(=O)c1ccc(Cl)cc1)NCCS(=O)(=O)c1ccc(Cl)cc1 | 0 | - | 0 | 0
CC(C)CSc1nnc2c3ccccc3n(C)c2n1 | 0 | 0 | - | 34
Cc1cc(C)c2c3c(sc2n1)C1(CCSCC1)C(C#N)=C(N)O3 | 0 | 0 | 28.8 | 0
Cc1ccc(C(=O)NC(=O)CSc2nnc(C)s2)cc1 | 0 | 0 | 0 | 0
CC(=O)Nc1ccc(SC[C@H](Cc2ccccc2)N2CC[C@@H](C(C)(C)C)CCC2=O)cc1 | 0 | - | - | -
O=C1NC(=S)S/C1=C\C=C\c1ccc([N+](=O)[O-])o1 | 0 | 0 | 92.2 | 80.1
Cc1cc(-c2ccccc2)nc(N/N=C/c2ccco2)n1 | 0 | 0 | 85 | 36
CC12CCC=CC1C(c1ccc3ccccc3c1)N(Cc1ccccc1)C2=O (stereo not drawn) | - | - | 0 | 0
COc1ccccc1Nc1nc(N)nc(CSC(=S)N2CCCCC2C)n1 (stereo not drawn) | 13µM | 0 | 43 | 43
CC(=O)Nc1ccc(/C(C)=N/NC(=O)c2ccncc2)cc1 | 0 | 0 | 0 | 0
CCSCC1COC(c2cccn2Cc2ccc(C)cc2)=N1 (stereo not drawn) | 0 | 0 | 0 | 38.7
CC(=O)NC(=C(Cl)Cl)S(=O)(=O)c1ccccc1 | 0 | - | 65.9 | 36.3
CCCCn1c(N)c(N(CCC(C)C)C(=O)CN2C(=O)C3CCCCC3C2=O)c(=O)[nH]c1=O (stereo not drawn) | 0 | 0 | 0 | 0
O=C1CSC(=Nc2cccc(Cl)c2Cl)N1 | 0 | 0 | 0 | 0
N#Cc1ccc(C(=O)Nc2ccc([N+](=O)[O-])cc2)c(F)c1 | 0 | 0 | 52.0 | 0
O=C(c1cnn2c(C(F)(F)F)cc(-c3cccs3)nc12)N1CCOCC1 | 0 | 0 | 0 | 0
Cc1cccc(-c2nnc(SCC(=O)C(C)(C)C)n2C)c1 | 0 | 0 | 73.2 | 36.8
